Laboratory results taken from PubChem BioAssay (NCI).
Compounds without any hit were thinned out: in the full panel of roughly 83,000, 20% have a hit.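 The test compound was applied at a single concentration to cells in 96-well plates for 48 hours, and percent growth was recorded.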 Calls of active or inactive are those of the source. How the source made its calls: active means growth percent below 10; inactive means the rest.

Tests used:
Test in all cases: NCI-60 one-dose screen, 48 h (100 = growth as untreated, 0 = no growth, -100 = all killed)
Conditions in all cases: 10 µM unless noted
NCI-H23 lung = tested on: NCI-H23 lung
NCI-H226 lung = tested on: NCI-H226 lung
NCI-H322M lung = tested on: NCI-H322M lung
HOP-62 NSCLC = tested on: HOP-62 NSCLC
NCI-H460 lung = tested on: NCI-H460 lung
HOP-92 NSCLC = tested on: HOP-92 NSCLC
NCI-H522 lung = tested on: NCI-H522 lung
A549/ATCC NSCLC = tested on: A549/ATCC NSCLC
786-0 renal = tested on: 786-0 renal
COLO 205 colon = tested on: COLO 205 colon
DU-145 prostate = tested on: DU-145 prostate
K-562 leukemia = tested on: K-562 leukemia
MALME-3M melanoma = tested on: MALME-3M melanoma
MDA-MB-231 breast = tested on: MDA-MB-231 breast
RXF 393 renal = tested on: RXF 393 renal
SF-268 CNS = tested on: SF-268 CNS
SF-295 CNS = tested on: SF-295 CNS
SF-539 CNS = tested on: SF-539 CNS
UACC-257 melanoma = tested on: UACC-257 melanoma
M14 melanoma = tested on: M14 melanoma

Measured: growth

CNC(=O)NN
inactive: NCI-H23 lung 98.2% | NCI-H226 lung 103% | NCI-H322M lung 103% | HOP-62 NSCLC 94.7% | NCI-H460 lung 105% | HOP-92 NSCLC 82.5% | NCI-H522 lung 104% | A549/ATCC NSCLC 98.9% | 786-0 renal 107% | COLO 205 colon 94.5% | DU-145 prostate 103% | K-562 leukemia 109% | MALME-3M melanoma 93.7% | MDA-MB-231 breast 108% | RXF 393 renal 108% | SF-268 CNS 111% | SF-295 CNS 99.6% | SF-539 CNS 97% | UACC-257 melanoma 100% | M14 melanoma 98.1%

O=C(Nc1ccc(-n2ccc3c(NC(=O)c4ccccc4)ncnc32)cc1)Nc1ccc(Cl)c(C(F)(F)F)c1
inactive: NCI-H322M lung 36% | HOP-62 NSCLC 20.1% | 786-0 renal 37% | COLO 205 colon 17.4% | MALME-3M melanoma 15% | MDA-MB-231 breast 12% | SF-539 CNS 13.5%
active: NCI-H23 lung -28.2% | NCI-H226 lung 8.8% | NCI-H460 lung -62.2% | HOP-92 NSCLC -8.52% | NCI-H522 lung -58.9% | A549/ATCC NSCLC -62.9% | DU-145 prostate -22.7% | K-562 leukemia 0.237% | RXF 393 renal -56.9% | SF-268 CNS -15% | SF-295 CNS -37.6% | UACC-257 melanoma 7.73% | M14 melanoma 3.01%

O=C(Nc1cccc([N+](=O)[O-])c1)c1ccc2ccccc2c1O
inactive: NCI-H23 lung 41.6% | NCI-H226 lung 76.9% | NCI-H322M lung 105% | HOP-62 NSCLC 53% | NCI-H460 lung 50.2% | A549/ATCC NSCLC 68.1% | 786-0 renal 40.4% | COLO 205 colon 110% | DU-145 prostate 79.3% | K-562 leukemia 45.6% | MALME-3M melanoma 20.5% | MDA-MB-231 breast 82.2% | RXF 393 renal 37.5% | SF-268 CNS 71.7% | SF-295 CNS 57.1% | SF-539 CNS 55.2% | UACC-257 melanoma 14.5% | M14 melanoma 49.8%
active: HOP-92 NSCLC 6.8% | NCI-H522 lung -8.09%

Clc1ccc2c(c1)nnn1c3ncccc3c(Br)c21
inactive: NCI-H23 lung 81.1% | NCI-H226 lung 90.1% | NCI-H322M lung 88.5% | HOP-62 NSCLC 63.7% | NCI-H460 lung 78.6% | HOP-92 NSCLC 42.9% | NCI-H522 lung 67.8% | A549/ATCC NSCLC 89.6% | 786-0 renal 56.6% | COLO 205 colon 88.9% | DU-145 prostate 90.9% | K-562 leukemia 81.8% | MALME-3M melanoma 81.8% | MDA-MB-231 breast 63.9% | RXF 393 renal 41.5% | SF-268 CNS 60.9% | SF-295 CNS 61.9% | SF-539 CNS 61.9% | UACC-257 melanoma 101% | M14 melanoma 97.7%

Oc1ccc(Cl)cc1Sc1cc(Cl)ccc1O
inactive: NCI-H23 lung 93.3% | NCI-H226 lung 88.4% | NCI-H322M lung 115% | HOP-62 NSCLC 98.4% | NCI-H460 lung 107% | HOP-92 NSCLC 63.6% | NCI-H522 lung 81.6% | A549/ATCC NSCLC 95.5% | 786-0 renal 110% | COLO 205 colon 105% | DU-145 prostate 98.9% | K-562 leukemia 93.3% | MALME-3M melanoma 86.2% | MDA-MB-231 breast 96.4% | RXF 393 renal 62% | SF-268 CNS 87.8% | SF-295 CNS 108% | SF-539 CNS 97.6% | UACC-257 melanoma 94.7% | M14 melanoma 95.8%

O=C(O)c1ccccc1C(=O)c1ccc(I)cc1
inactive: NCI-H23 lung 102% | NCI-H226 lung 101% | NCI-H322M lung 104% | HOP-62 NSCLC 88.7% | NCI-H460 lung 105% | HOP-92 NSCLC 78.3% | NCI-H522 lung 75.5% | A549/ATCC NSCLC 98.4% | 786-0 renal 99% | COLO 205 colon 103% | DU-145 prostate 109% | K-562 leukemia 104% | MALME-3M melanoma 98.3% | MDA-MB-231 breast 110% | RXF 393 renal 108% | SF-268 CNS 106% | SF-295 CNS 102% | SF-539 CNS 98.9% | UACC-257 melanoma 117% | M14 melanoma 98.2%

OCc1cn(-c2ccc(Cl)cc2)nc1-c1ccc(O)cc1
inactive: NCI-H23 lung 96.7% | NCI-H226 lung 96.9% | NCI-H322M lung 85.8% | HOP-62 NSCLC 81.9% | NCI-H460 lung 106% | HOP-92 NSCLC 136% | NCI-H522 lung 71.2% | A549/ATCC NSCLC 90.1% | 786-0 renal 93.4% | COLO 205 colon 115% | DU-145 prostate 97% | K-562 leukemia 88% | MALME-3M melanoma 100% | MDA-MB-231 breast 97.9% | RXF 393 renal 107% | SF-268 CNS 78.6% | SF-295 CNS 100% | SF-539 CNS 93.2% | UACC-257 melanoma 108% | M14 melanoma 95%

COc1ccc(-c2[nH]c3ccccc3c2/C=C(\C#N)S(=O)(=O)c2ccccc2)cc1
inactive: NCI-H23 lung 17.5% | NCI-H226 lung 65.2% | NCI-H322M lung 61.9% | HOP-62 NSCLC 35.5% | HOP-92 NSCLC 65.5% | NCI-H522 lung 26.8% | A549/ATCC NSCLC 33.9% | 786-0 renal 22.1% | DU-145 prostate 12.3% | K-562 leukemia 33.8% | MALME-3M melanoma 73.6% | MDA-MB-231 breast 31.5% | SF-268 CNS 45.1% | UACC-257 melanoma 73.2% | M14 melanoma 20.2%
active: NCI-H460 lung 3.97% | COLO 205 colon -39.4% | RXF 393 renal -12.2% | SF-295 CNS -11.5% | SF-539 CNS -30.7%

COc1ccc(-c2nnc(NC(=O)CN3CCN(c4cc5c(cc4F)c(=O)c(C(=O)O)cn5C4CC4)CC3)s2)cc1OC
inactive: NCI-H23 lung 96.3% | NCI-H226 lung 87.8% | NCI-H322M lung 98.2% | HOP-62 NSCLC 95.6% | NCI-H460 lung 101% | HOP-92 NSCLC 106% | NCI-H522 lung 89.1% | A549/ATCC NSCLC 100% | 786-0 renal 88.1% | COLO 205 colon 104% | DU-145 prostate 113% | K-562 leukemia 89.9% | MALME-3M melanoma 98.9% | MDA-MB-231 breast 102% | RXF 393 renal 105% | SF-268 CNS 97.7% | SF-295 CNS 103% | SF-539 CNS 96.8% | UACC-257 melanoma 98% | M14 melanoma 97.7%

COc1cccc(-c2nc3sccn3c2-c2ccnc(NCCNC(=O)Nc3cccc(C(F)(F)F)c3)n2)c1
active: RXF 393 renal 6.3%
inactive: NCI-H23 lung 83.8% | NCI-H226 lung 94.9% | NCI-H322M lung 81.3% | HOP-62 NSCLC 98.9% | NCI-H460 lung 45.1% | HOP-92 NSCLC 92.4% | NCI-H522 lung 47.7% | A549/ATCC NSCLC 44.4% | 786-0 renal 65.6% | COLO 205 colon 57.6% | DU-145 prostate 79.8% | K-562 leukemia 39.9% | MALME-3M melanoma 85.1% | MDA-MB-231 breast 43.7% | SF-268 CNS 62.3% | SF-295 CNS 37.7% | SF-539 CNS 77.9% | UACC-257 melanoma 69.5% | M14 melanoma 39.2%

O=C(Nc1cccc(-n2ccc3c(NC(=O)c4ccccc4)nccc32)c1)c1cc(N2CCOCC2)cc(C(F)(F)F)c1
inactive: NCI-H23 lung 19.8% | NCI-H226 lung 28.7% | NCI-H322M lung 30.8% | HOP-62 NSCLC 36.6% | HOP-92 NSCLC 29.3% | MALME-3M melanoma 32% | UACC-257 melanoma 32%
active: NCI-H460 lung -11% | NCI-H522 lung -47.5% | A549/ATCC NSCLC -8.84% | 786-0 renal -31.6% | COLO 205 colon -51.4% | DU-145 prostate -20.2% | K-562 leukemia 4.28% | MDA-MB-231 breast -16.6% | RXF 393 renal -67.3% | SF-268 CNS 8.26% | SF-295 CNS -24.4% | SF-539 CNS -23.2% | M14 melanoma 9.34%

N#Cc1c2c(c(N)[nH]c1=O)C(=O)NC2(O)c1ccccc1 (stereo not given)
inactive: NCI-H23 lung 98.8% | NCI-H226 lung 99.2% | NCI-H322M lung 103% | HOP-62 NSCLC 104% | NCI-H460 lung 118% | HOP-92 NSCLC 114% | NCI-H522 lung 85.1% | A549/ATCC NSCLC 97.1% | 786-0 renal 104% | COLO 205 colon 107% | DU-145 prostate 105% | K-562 leukemia 98.7% | MALME-3M melanoma 87.1% | MDA-MB-231 breast 112% | RXF 393 renal 103% | SF-268 CNS 105% | SF-295 CNS 100% | SF-539 CNS 104% | UACC-257 melanoma 96.7% | M14 melanoma 100%

O=C(Nc1ccc(-n2ccc3c(NC(=O)c4ccccc4)ncnc32)cc1)Nc1ccc(Cl)c(Cl)c1
active: HOP-62 NSCLC 8.39% | NCI-H460 lung -29.6% | HOP-92 NSCLC -9.63% | NCI-H522 lung -12.2% | A549/ATCC NSCLC -44.5% | DU-145 prostate -12.3% | K-562 leukemia -39.8% | MALME-3M melanoma 7.71% | RXF 393 renal -18.2% | SF-268 CNS -20.7% | SF-295 CNS -8.32% | SF-539 CNS -22.6% | UACC-257 melanoma 8.87%
inactive: NCI-H23 lung 18.7% | NCI-H226 lung 16.7% | NCI-H322M lung 21% | 786-0 renal 26.1% | COLO 205 colon 17.7% | MDA-MB-231 breast 26.7% | M14 melanoma 12%

CCOC(=O)CSc1nnc(-c2cc3c([nH]c4ccccc43)c(-c3cccc(O)c3)n2)n1-c1ccc(C)cc1
inactive: NCI-H23 lung 97% | NCI-H226 lung 100% | NCI-H322M lung 95.2% | HOP-62 NSCLC 88.3% | NCI-H460 lung 103% | HOP-92 NSCLC 48.9% | NCI-H522 lung 47.1% | A549/ATCC NSCLC 98.5% | 786-0 renal 88.7% | COLO 205 colon 95.1% | K-562 leukemia 16.8% | MALME-3M melanoma 80.3% | MDA-MB-231 breast 45% | RXF 393 renal 79.5% | SF-268 CNS 74.7% | SF-295 CNS 99.9% | SF-539 CNS 78% | UACC-257 melanoma 91.3% | M14 melanoma 44.5%
active: DU-145 prostate -0.541%

Nc1ncnc2c1c(-c1ccc(Oc3ccccc3)cc1)nn2C[C@@H]1SSC[C@H]1O
inactive: NCI-H23 lung 40.6% | NCI-H322M lung 36.9% | HOP-62 NSCLC 37.6% | NCI-H522 lung 10.1% | A549/ATCC NSCLC 21.4% | 786-0 renal 42.7% | COLO 205 colon 52% | DU-145 prostate 33.4% | MDA-MB-231 breast 42.6% | SF-268 CNS 29.3% | SF-295 CNS 24.2% | SF-539 CNS 15.3% | UACC-257 melanoma 36.8%
active: NCI-H226 lung -3.02% | NCI-H460 lung 3.61% | HOP-92 NSCLC -6.86% | K-562 leukemia 7.7% | MALME-3M melanoma 7.28% | RXF 393 renal -9.3% | M14 melanoma -13.8%
